# Assay results from paper PMC12820563, “FoxP3 forms a head-to-head dimer in vivo and stabilizes its multimerization on adjacent microsatellites”.
# Over roughly 16,000 sequences, “rpm ratio (pull-down/input)” has its median near 0.5; the highest 2% begin near 5.5. This is one part of a sample in which the highest values are shown more often than they occur.
# Target: T1, MBP-FoxP3dN (Mus musculus, UniProt Q99JB6 188-423)
# T1 sequence: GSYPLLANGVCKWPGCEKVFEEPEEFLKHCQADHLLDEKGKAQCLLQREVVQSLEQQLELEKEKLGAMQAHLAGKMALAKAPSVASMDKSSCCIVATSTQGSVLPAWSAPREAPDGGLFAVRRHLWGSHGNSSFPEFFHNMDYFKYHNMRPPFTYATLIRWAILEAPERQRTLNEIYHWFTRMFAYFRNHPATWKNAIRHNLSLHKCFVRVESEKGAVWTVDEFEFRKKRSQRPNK
# Test: PD-seq (MBP pull-down with sequencing); 20 mM Tris-HCl pH 7.5, 100 mM NaCl, 1.5 mM MgCl2, 0.4 uM protein, 0.1 uM dsDNA library, 30 min, room temperature, amylose pull-down; high values mean tight binding
# Details: protein: recombinant; tags: His6-MBP; chain copies: 2; dsDNA, one strand shown
# Summary of the method: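 A degenerate double-stranded DNA library, filled in with Klenow, was added at 0.1 µM to 0.4 µM His6-MBP-tagged mouse FoxP3 or FoxP1 fragment lacking the N-terminus, expressed in E. coli. Incubation lasted 30 min at room temperature in Tris pH 7.5 buffer with NaCl and MgCl2, after which complexes were collected on amylose resin, washed three times, digested with proteinase K to free the DNA, barcoded by PCR and sequenced by Illumina. Binding is the pooled-replicate reads-per-million enrichment of pull-down over input.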
row,Sequence,binding signal
1,GATGATTGTTCTCCCAGCTGATGAATTGTGATTGTCGAGTAAACAAATTTTCCTAATCTTTCTGTTCAAGCGCCATCTAC,4.91 RPM ratio (pull-down/input)
2,GATGATTGTTCTCCCAGCTGATGAATTAGCTCGCTCGAGTAAACAAATTTTCCTAATCTTTCTGTTCAAGCGCCATCTAC,0.272 RPM ratio (pull-down/input)
3,GATGATTGTTCTCCCAGCTGATGAATTCAAGTTTTCGAGTAAACAAATTTTCCTAATCTTTCTGTTCAAGCGCCATCTAC,0.454 RPM ratio (pull-down/input)
4,GATGATTGTTCTCCCAGCTGATGAATTTTTTTAGTCGAGTAAACAAATTTTCCTAATCTTTCTGTTCAAGCGCCATCTAC,0.273 RPM ratio (pull-down/input)
5,GATGATTGTTCTCCCAGCTGATGAATTAGGCTGATCGAGTAAACAAATTTTCCTAATCTTTCTGTTCAAGCGCCATCTAC,0.537 RPM ratio (pull-down/input)
6,GATGATTGTTCTCCCAGCTGATGAATTGTACCCATCGAGTAAACAAATTTTCCTAATCTTTCTGTTCAAGCGCCATCTAC,0.472 RPM ratio (pull-down/input)
7,GATGATTGTTCTCCCAGCTGATGAATTGTGCCACTCGAGTAAACAAATTTTCCTAATCTTTCTGTTCAAGCGCCATCTAC,6.84 RPM ratio (pull-down/input)
8,GATGATTGTTCTCCCAGCTGATGAATTCCCACTCTCGAGTAAACAAATTTTCCTAATCTTTCTGTTCAAGCGCCATCTAC,0.323 RPM ratio (pull-down/input)
9,GATGATTGTTCTCCCAGCTGATGAATTGTGTTTATCGAGTAAACAAATTTTCCTAATCTTTCTGTTCAAGCGCCATCTAC,8.53 RPM ratio (pull-down/input)
10,GATGATTGTTCTCCCAGCTGATGAATTCTGGAATTCGAGTAAACAAATTTTCCTAATCTTTCTGTTCAAGCGCCATCTAC,0.579 RPM ratio (pull-down/input)
11,GATGATTGTTCTCCCAGCTGATGAATTTTTGCACTCGAGTAAACAAATTTTCCTAATCTTTCTGTTCAAGCGCCATCTAC,0.699 RPM ratio (pull-down/input)
12,GATGATTGTTCTCCCAGCTGATGAATTCTATATATCGAGTAAACAAATTTTCCTAATCTTTCTGTTCAAGCGCCATCTAC,1.18 RPM ratio (pull-down/input)
13,GATGATTGTTCTCCCAGCTGATGAATTATGCCTCTCGAGTAAACAAATTTTCCTAATCTTTCTGTTCAAGCGCCATCTAC,6.22 RPM ratio (pull-down/input)
14,GATGATTGTTCTCCCAGCTGATGAATTTTTTTTATCGAGTAAACAAATTTTCCTAATCTTTCTGTTCAAGCGCCATCTAC,0.295 RPM ratio (pull-down/input)
15,GATGATTGTTCTCCCAGCTGATGAATTTCCACGTTCGAGTAAACAAATTTTCCTAATCTTTCTGTTCAAGCGCCATCTAC,0.311 RPM ratio (pull-down/input)
16,GATGATTGTTCTCCCAGCTGATGAATTTGCATCATCGAGTAAACAAATTTTCCTAATCTTTCTGTTCAAGCGCCATCTAC,6.33 RPM ratio (pull-down/input)
17,GATGATTGTTCTCCCAGCTGATGAATTTTTCCGTTCGAGTAAACAAATTTTCCTAATCTTTCTGTTCAAGCGCCATCTAC,0.238 RPM ratio (pull-down/input)
18,GATGATTGTTCTCCCAGCTGATGAATTGTTCGACTCGAGTAAACAAATTTTCCTAATCTTTCTGTTCAAGCGCCATCTAC,0.414 RPM ratio (pull-down/input)
19,GATGATTGTTCTCCCAGCTGATGAATTTGATTATTCGAGTAAACAAATTTTCCTAATCTTTCTGTTCAAGCGCCATCTAC,4.96 RPM ratio (pull-down/input)
20,GATGATTGTTCTCCCAGCTGATGAATTATATCTGTCGAGTAAACAAATTTTCCTAATCTTTCTGTTCAAGCGCCATCTAC,0.544 RPM ratio (pull-down/input)
21,GATGATTGTTCTCCCAGCTGATGAATTCACTGTATCGAGTAAACAAATTTTCCTAATCTTTCTGTTCAAGCGCCATCTAC,0.627 RPM ratio (pull-down/input)

row,Sequence,binding signal
1,GATGATTGTTCTCCCAGCTGATGAATTAGCATTTTCGAGTAAACAAATTTTCCTAATCTTTCTGTTCAAGCGCCATCTAC,4 RPM ratio (pull-down/input)
2,GATGATTGTTCTCCCAGCTGATGAATTCAATTCGTCGAGTAAACAAATTTTCCTAATCTTTCTGTTCAAGCGCCATCTAC,0.665 RPM ratio (pull-down/input)
3,GATGATTGTTCTCCCAGCTGATGAATTAATTTATTCGAGTAAACAAATTTTCCTAATCTTTCTGTTCAAGCGCCATCTAC,2.61 RPM ratio (pull-down/input)
4,GATGATTGTTCTCCCAGCTGATGAATTAGACTCCTCGAGTAAACAAATTTTCCTAATCTTTCTGTTCAAGCGCCATCTAC,0.422 RPM ratio (pull-down/input)
5,GATGATTGTTCTCCCAGCTGATGAATTGCTTAAATCGAGTAAACAAATTTTCCTAATCTTTCTGTTCAAGCGCCATCTAC,0.457 RPM ratio (pull-down/input)
6,GATGATTGTTCTCCCAGCTGATGAATTCTTTTGATCGAGTAAACAAATTTTCCTAATCTTTCTGTTCAAGCGCCATCTAC,0.285 RPM ratio (pull-down/input)
7,GATGATTGTTCTCCCAGCTGATGAATTTCAAGTTTCGAGTAAACAAATTTTCCTAATCTTTCTGTTCAAGCGCCATCTAC,0.283 RPM ratio (pull-down/input)
8,GATGATTGTTCTCCCAGCTGATGAATTTTATTTTTCGAGTAAACAAATTTTCCTAATCTTTCTGTTCAAGCGCCATCTAC,4.17 RPM ratio (pull-down/input)
9,GATGATTGTTCTCCCAGCTGATGAATTGCTTTTGTCGAGTAAACAAATTTTCCTAATCTTTCTGTTCAAGCGCCATCTAC,1.51 RPM ratio (pull-down/input)
10,GATGATTGTTCTCCCAGCTGATGAATTAGCCACTTCGAGTAAACAAATTTTCCTAATCTTTCTGTTCAAGCGCCATCTAC,1.09 RPM ratio (pull-down/input)
11,GATGATTGTTCTCCCAGCTGATGAATTTTGTTAGTCGAGTAAACAAATTTTCCTAATCTTTCTGTTCAAGCGCCATCTAC,6.69 RPM ratio (pull-down/input)
12,GATGATTGTTCTCCCAGCTGATGAATTAGAGAGTTCGAGTAAACAAATTTTCCTAATCTTTCTGTTCAAGCGCCATCTAC,0.399 RPM ratio (pull-down/input)
13,GATGATTGTTCTCCCAGCTGATGAATTAATCTTGTCGAGTAAACAAATTTTCCTAATCTTTCTGTTCAAGCGCCATCTAC,0.322 RPM ratio (pull-down/input)
14,GATGATTGTTCTCCCAGCTGATGAATTTTGTACGTCGAGTAAACAAATTTTCCTAATCTTTCTGTTCAAGCGCCATCTAC,1.18 RPM ratio (pull-down/input)
15,GATGATTGTTCTCCCAGCTGATGAATTTCGCAAATCGAGTAAACAAATTTTCCTAATCTTTCTGTTCAAGCGCCATCTAC,0.634 RPM ratio (pull-down/input)
16,GATGATTGTTCTCCCAGCTGATGAATTTGCCGCCTCGAGTAAACAAATTTTCCTAATCTTTCTGTTCAAGCGCCATCTAC,0.88 RPM ratio (pull-down/input)
17,GATGATTGTTCTCCCAGCTGATGAATTCTGTTGATCGAGTAAACAAATTTTCCTAATCTTTCTGTTCAAGCGCCATCTAC,6.26 RPM ratio (pull-down/input)
18,GATGATTGTTCTCCCAGCTGATGAATTGCCAAATTCGAGTAAACAAATTTTCCTAATCTTTCTGTTCAAGCGCCATCTAC,0.453 RPM ratio (pull-down/input)
19,GATGATTGTTCTCCCAGCTGATGAATTAAGCCGATCGAGTAAACAAATTTTCCTAATCTTTCTGTTCAAGCGCCATCTAC,0.427 RPM ratio (pull-down/input)
20,GATGATTGTTCTCCCAGCTGATGAATTACCCAACTCGAGTAAACAAATTTTCCTAATCTTTCTGTTCAAGCGCCATCTAC,0.253 RPM ratio (pull-down/input)
21,GATGATTGTTCTCCCAGCTGATGAATTGTGATGTTCGAGTAAACAAATTTTCCTAATCTTTCTGTTCAAGCGCCATCTAC,4.21 RPM ratio (pull-down/input)

row,Sequence,binding signal
1,GATGATTGTTCTCCCAGCTGATGAATTAGCCCATTCGAGTAAACAAATTTTCCTAATCTTTCTGTTCAAGCGCCATCTAC,0.4 RPM ratio (pull-down/input)
2,GATGATTGTTCTCCCAGCTGATGAATTCCTACGGTCGAGTAAACAAATTTTCCTAATCTTTCTGTTCAAGCGCCATCTAC,0.213 RPM ratio (pull-down/input)
3,GATGATTGTTCTCCCAGCTGATGAATTTATATACTCGAGTAAACAAATTTTCCTAATCTTTCTGTTCAAGCGCCATCTAC,3.39 RPM ratio (pull-down/input)
4,GATGATTGTTCTCCCAGCTGATGAATTTCTGCATTCGAGTAAACAAATTTTCCTAATCTTTCTGTTCAAGCGCCATCTAC,6.35 RPM ratio (pull-down/input)
5,GATGATTGTTCTCCCAGCTGATGAATTTTTGTACTCGAGTAAACAAATTTTCCTAATCTTTCTGTTCAAGCGCCATCTAC,0.489 RPM ratio (pull-down/input)
6,GATGATTGTTCTCCCAGCTGATGAATTTCGTCCCTCGAGTAAACAAATTTTCCTAATCTTTCTGTTCAAGCGCCATCTAC,0.799 RPM ratio (pull-down/input)
7,GATGATTGTTCTCCCAGCTGATGAATTTTTTGCATCGAGTAAACAAATTTTCCTAATCTTTCTGTTCAAGCGCCATCTAC,1.37 RPM ratio (pull-down/input)
8,GATGATTGTTCTCCCAGCTGATGAATTACGCCTCTCGAGTAAACAAATTTTCCTAATCTTTCTGTTCAAGCGCCATCTAC,5.99 RPM ratio (pull-down/input)
9,GATGATTGTTCTCCCAGCTGATGAATTGAAGGGATCGAGTAAACAAATTTTCCTAATCTTTCTGTTCAAGCGCCATCTAC,0.265 RPM ratio (pull-down/input)
10,GATGATTGTTCTCCCAGCTGATGAATTCATTTGTTCGAGTAAACAAATTTTCCTAATCTTTCTGTTCAAGCGCCATCTAC,3.73 RPM ratio (pull-down/input)
11,GATGATTGTTCTCCCAGCTGATGAATTTTATGTGTCGAGTAAACAAATTTTCCTAATCTTTCTGTTCAAGCGCCATCTAC,2.49 RPM ratio (pull-down/input)
12,GATGATTGTTCTCCCAGCTGATGAATTACAACTCTCGAGTAAACAAATTTTCCTAATCTTTCTGTTCAAGCGCCATCTAC,0.948 RPM ratio (pull-down/input)
13,GATGATTGTTCTCCCAGCTGATGAATTCTGATGCTCGAGTAAACAAATTTTCCTAATCTTTCTGTTCAAGCGCCATCTAC,1.09 RPM ratio (pull-down/input)
14,GATGATTGTTCTCCCAGCTGATGAATTTTTTCAATCGAGTAAACAAATTTTCCTAATCTTTCTGTTCAAGCGCCATCTAC,0.247 RPM ratio (pull-down/input)
15,GATGATTGTTCTCCCAGCTGATGAATTAGTCCGCTCGAGTAAACAAATTTTCCTAATCTTTCTGTTCAAGCGCCATCTAC,0.349 RPM ratio (pull-down/input)
16,GATGATTGTTCTCCCAGCTGATGAATTTGCATTCTCGAGTAAACAAATTTTCCTAATCTTTCTGTTCAAGCGCCATCTAC,6.29 RPM ratio (pull-down/input)
17,GATGATTGTTCTCCCAGCTGATGAATTTGTGTGTTCGAGTAAACAAATTTTCCTAATCTTTCTGTTCAAGCGCCATCTAC,5.99 RPM ratio (pull-down/input)
18,GATGATTGTTCTCCCAGCTGATGAATTTATCGAATCGAGTAAACAAATTTTCCTAATCTTTCTGTTCAAGCGCCATCTAC,0.374 RPM ratio (pull-down/input)
19,GATGATTGTTCTCCCAGCTGATGAATTCGTGCAATCGAGTAAACAAATTTTCCTAATCTTTCTGTTCAAGCGCCATCTAC,3.15 RPM ratio (pull-down/input)
20,GATGATTGTTCTCCCAGCTGATGAATTTATTGAATCGAGTAAACAAATTTTCCTAATCTTTCTGTTCAAGCGCCATCTAC,0.822 RPM ratio (pull-down/input)
21,GATGATTGTTCTCCCAGCTGATGAATTTTGTGTGTCGAGTAAACAAATTTTCCTAATCTTTCTGTTCAAGCGCCATCTAC,5.59 RPM ratio (pull-down/input)
